# Reference: PubChem BioAssay AID488969 (Vanderbilt High Throughput Screening Facility, 2010)
# In all, about 110,000 compounds were measured (“z-score”: median about -0.1, highest 2% from about 2 on). This is one part of a sample in which the highest values are shown more often than they occur. Calls of active or inactive are those of the source.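 How the source made its calls: active means z-score in the third read window above 3 or below -3; inactive means the rest.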
# Molecular target: Metabotropic glutamate receptor 8 (Rattus norvegicus) (UniProt P70579)
# Sequence (P70579 whole entry, looked up): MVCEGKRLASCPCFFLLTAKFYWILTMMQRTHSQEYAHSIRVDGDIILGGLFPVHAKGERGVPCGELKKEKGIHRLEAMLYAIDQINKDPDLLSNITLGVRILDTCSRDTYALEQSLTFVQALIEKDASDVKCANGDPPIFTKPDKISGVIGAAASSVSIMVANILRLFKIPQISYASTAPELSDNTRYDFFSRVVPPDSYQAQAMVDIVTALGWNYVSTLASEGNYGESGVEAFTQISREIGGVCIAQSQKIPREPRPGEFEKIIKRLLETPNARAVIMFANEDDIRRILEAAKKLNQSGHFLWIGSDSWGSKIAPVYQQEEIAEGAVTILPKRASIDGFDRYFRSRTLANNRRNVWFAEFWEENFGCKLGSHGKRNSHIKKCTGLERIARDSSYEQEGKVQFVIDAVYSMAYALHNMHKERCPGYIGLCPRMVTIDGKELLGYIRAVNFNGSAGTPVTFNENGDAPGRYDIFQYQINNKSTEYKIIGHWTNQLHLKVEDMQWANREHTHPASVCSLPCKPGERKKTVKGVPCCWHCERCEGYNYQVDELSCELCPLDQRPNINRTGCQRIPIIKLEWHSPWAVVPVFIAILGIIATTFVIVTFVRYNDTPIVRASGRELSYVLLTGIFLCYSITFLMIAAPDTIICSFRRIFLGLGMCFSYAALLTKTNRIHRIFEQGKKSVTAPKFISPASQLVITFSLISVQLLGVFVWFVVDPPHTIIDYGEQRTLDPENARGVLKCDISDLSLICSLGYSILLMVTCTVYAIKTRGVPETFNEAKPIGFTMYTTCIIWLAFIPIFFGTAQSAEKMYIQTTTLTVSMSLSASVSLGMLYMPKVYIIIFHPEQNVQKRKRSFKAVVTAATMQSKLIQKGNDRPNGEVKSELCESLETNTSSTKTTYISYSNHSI
# Test: mGluR8 Gi/Go-coupled signaling modulation – cell-based, rat, thallium flux, HTS, primary screen (AID 488969)
# Settings: HEK293 rat mGluR8, GIRK (G protein-gated inwardly rectifying potassium channel) thallium flux, FluoZin2; at 10 µM; stronger effect = higher value; submaximal glutamate (EC20) added with thallium
row,SMILES,z-score
1,O=C(O/N=C/c1ccc2c(c1)OCO2)c1ccccc1Cl,0.0816
2,O=C(CCSCc1ccc(Cl)cc1)NCCc1ccccc1,-0.0466
3,Cc1ccc(S(=O)(=O)c2ccc(C)cc2)cc1,-0.487
4,CN(C1CCCCC1)S(=O)(=O)c1ccc2c(c1)c(=O)c(C(=O)N1CCc3ccccc3C1)cn2C,-1.33
5,C=CCNC(=O)NC(=O)COC(=O)CCCSc1nc2ccccc2[nH]1,-0.828
6,Cn1c(=O)c2c(ncn2CC(=O)N/N=C/c2ccc(Br)s2)n(C)c1=O,2.47
7,S=c1[nH]nc(C2CCCCC2)n1/N=C/C(Cl)=C\c1ccccc1,-0.0746
8,Cc1csc(SCC(=O)N2CCN(S(=O)(=O)c3ccc(Cl)cc3)CC2)n1,0.756
9,CN(C(=O)COC(=O)CNC(=O)c1sc2ccccc2c1Cl)c1ccccc1,-0.854
10,CC1Oc2ccccc2C=C1/C=N/NC(=O)c1ccccc1O (stereo not drawn),0.0521
11,CC(C)CC(=O)Nc1nnn(C)n1,0.332
12,CC1=NN(c2ccccc2)C(=O)C1N=Nc1ccccc1 (stereo not drawn),0.244
13,COc1ccc(C(=O)NC(=S)NC(C)(C)C)cc1Br,0.436
14,COc1ccc(OC)c(CCNC(=O)CN2C(=O)CC(C)(C)S(=O)(=O)c3ccccc32)c1,0.0628
15,Cc1nn(-c2cccc(Cl)c2)c2c1C(c1cccnc1)C(C#N)=C(N)O2 (stereo not drawn),0.0248
16,O=C1CC(c2ccc(S(=O)(=O)NCCOc3ccccc3)cc2)CN1 (stereo not drawn),0.129
17,O=C(Cn1cc(/C=N/O)c2ccccc21)N1CCOCC1,-0.312
18,COC(=O)COc1ccc(Cl)cc1C1Nc2ccccc2C(=O)N1c1ccc(OC)cc1 (stereo not drawn),-0.642
19,CCOC(=O)c1cc2c(=O)n3cccc(C)c3nc2n(CC2CCCO2)c1=NC(C)=O (stereo not drawn),-0.0779
20,CCSc1nnc(NC(=O)C(C)Sc2nc3ccccc3[nH]2)s1 (stereo not drawn),1.73
21,COCCCNC(=O)c1cc2c(=O)n(C)c3ccccc3c2n1C,-0.127
22,CCOC(=O)c1cc2c(nc1N)CC(C)(CC)OC2 (stereo not drawn),-0.0521
23,COc1ccc(CNC(=O)CSCc2cccc(Cl)c2)cc1,-0.235
24,CS(=O)(=O)N1Cc2ccccc2CC1C(=O)OCC(=O)Nc1ccc2ccccc2c1 (stereo not drawn),0.0644

row,SMILES,z-score
1,O=c1cc(NCc2ccco2)c2ccccc2o1,-0.304
2,O=C(C(Cc1ccccc1)N1C(=O)C2C3C=CC(C3)C2C1=O)N1CCCCC1 (stereo not drawn),-0.174
3,COc1ccc(C(=O)N2C(=S)NC(=O)/C2=C\c2ccc(C)cc2)cc1,2.75
4,CC(=O)N/C(=C/c1ccc(OS(=O)(=O)c2ccc(C)cc2)cc1)C(=O)NCCO,-0.101
5,COC(=O)c1sccc1NC(=O)CSc1ccccc1NS(=O)(=O)c1ccc(Cl)cc1,3.6 (active)
6,CC(C)c1nnc(SCC(=O)NCc2ccc3c(c2)OCO3)n1C,-0.49
7,Cc1cccc(C)c1NC(=O)C(c1cccc([N+](=O)[O-])c1)N(C)C(=O)c1ccccn1 (stereo not drawn),-0.125
8,CCOC(=O)c1sc2nc(CC(=O)OC)nc(NCc3ccco3)c2c1C,-0.245
9,CN(Cc1cccs1)C(=O)CCc1ccc(S(=O)(=O)N2CCOCC2)cc1,0.00198
10,Cc1ccc(S(=O)(=O)NCCCCCC(=O)N(C)C)cc1,2.19
11,COc1ccccc1NC(=S)NCCc1ccccc1,-0.188
12,Cc1ccc(OCC(O)Cn2c(=N)n(Cc3ccccc3)c3ccccc32)cc1 (stereo not drawn),4.01 (active)
13,Cc1ccc2ccc(S(=O)(=O)n3nc(C)cc3C)cc2c1,-0.75
14,O=C1NC(=O)[C@@H]2C3c4ccccc4C=CN3[C@H](C(=O)c3cccs3)[C@H]12 (stereo partly drawn),-0.687
15,CCCOc1ccc(C(=O)NNC(=S)NC(=O)c2cc(-c3ccccc3)nc3ccccc23)cc1,0.558
16,N#C/C(=C\c1ccc(N2CCOCC2)c([N+](=O)[O-])c1)c1nc2ccccc2[nH]1,2.63
17,CC(C)OC(=O)c1c(NS(=O)(=O)c2ccccc2)sc2c1CCCC2,12.3 (active)
18,Cn1nnc2cc(C(=O)NCc3ccco3)ccc21,0.326
19,O=c1[nH]c(CN2CCc3ccccc3C2)nc2ccccc12,0.446
20,c1nc(N2CCC3(CC2)OCCO3)c2c3c(sc2n1)CCCC3,-1.04
21,O=C(Nc1nnc(-c2cccs2)o1)c1cccc(C(F)(F)F)c1,14.1 (active)
22,CCC(=O)Nc1ccc(N2CCN(Cc3ccccc3)CC2)cc1,0.042
23,Cn1c(-c2cc3c(C(F)(F)F)nn(C)c3s2)n[nH]c1=S,-0.114
24,O=C(O/N=C\c1ccc(N2CCCCC2)c([N+](=O)[O-])c1)c1c(F)cccc1F,2.03

row,SMILES,z-score
1,CSc1nc2ccccc2cc1/C=C(\C#N)c1cccc(C)c1,3.99 (active)
2,O=C(CSc1ccc(-c2ccco2)nn1)c1ccc(F)cc1,-0.0218
3,Cc1cs/c(=N\N=C\c2cccc([N+](=O)[O-])c2)n1Cc1ccco1,5.13 (active)
4,CC(=O)Nc1ccc(NC(=O)C(F)(F)F)cc1,0.364
5,C=C(C)C1CC=C(CN2CCC(C(=O)OCC)CC2)CC1 (stereo not drawn),0.503
6,Cc1ccccc1CCN(C(=O)Cn1nnc2ccccc21)C(C(=O)NC(C)(C)C)c1ccsc1 (stereo not drawn),0.0716
7,COc1ccccc1OCCOc1ccc(C(=O)c2ccccc2)cc1,1.04
8,CCOC(=O)C1=C(C)NC2=C(C(=O)CC(c3ccc(OC)c(OC)c3)C2)C1c1ccc(C)o1 (stereo not drawn),4.89 (active)
9,O=C(CCCCl)NC(=S)Nc1cc(C(F)(F)F)ccc1N1CCOCC1,0.012
10,CC(=O)OCC(=O)Nc1ccc(N=Nc2ccccc2)cc1,0.277
11,Cc1cc(C)n(-c2nnc(C)n2NC(=O)c2cccc(Cl)c2)n1,0.0281
12,CCCCCC(=O)NC(=S)Nc1ccc(N2CCCCC2)c(Cl)c1,-0.183
13,O=C(CN1C(=O)NC2(CCc3ccccc32)C1=O)Nc1ccc(N2CCOCC2)cc1 (stereo not drawn),-0.205
14,CCn1c(SCc2nc3sc(C(=O)O)c(C)c3c(=O)[nH]2)nc2ccccc21,-0.449
15,CCOC(=O)c1c(N)nn(C(=O)CC)c1-c1ccccc1,-0.667
16,CSc1nnc(CNC(=O)C23CC4CC(CC(C4)C2)C3)n1Cc1ccccc1,-0.331
17,CSc1cccc(NC(=O)CN(c2cc(C)ccc2C)S(C)(=O)=O)c1,1.11
18,O=C(NC1CCCCC1)c1sc(N2CCOCC2)nc1-c1ccccc1,0.0133
19,Cc1cc(Cl)ccc1OC(C)C(=O)Nc1ccc([N+](=O)[O-])cn1 (stereo not drawn),2.07
20,COc1ccc(NC(=S)SC)cc1OC,3.35 (active)
21,CC(C)C(=O)Nc1ccccc1C(=O)OCC(=O)c1ccc2c(c1)OCCO2,-0.424
22,c1ccc(-c2oc3ncnc(NCCN4CCOCC4)c3c2-c2ccccc2)cc1,-0.115
23,CCOC(=O)c1c(NC(=O)c2ccco2)sc2c1CCCCC2,-0.506
24,O=C(NC(=S)N1CCN(c2ccc(Cl)cc2[N+](=O)[O-])CC1)c1ccco1,2.99

row,SMILES,z-score
1,COc1cc(C(=O)Nc2ccc3c(c2)OCCO3)ccc1OC(C)C,2.41
2,CCOC(=O)c1csc(NC(=O)CSc2nnnn2-c2ccc(OC)cc2)n1,0.0329
3,Cn1c(=O)c(C(=O)Nc2cccnc2)c(O)c2ccccc21,1.29
4,CCN1C(=O)C2C(C1=O)N1C(c3ccccc3)C3C(=O)N(CC)C(=O)C3N1C2c1ccccc1 (stereo not drawn),0.0538
5,O=C(c1cnccn1)N(c1ccccc1)C1(C(=O)NC2CCCC2)CCCCC1,0.00523
6,O=C(CCC(=O)OCC(=O)c1ccc(-c2ccccc2)cc1)Nc1cccc2cccnc12,-0.0975
7,COCC(=O)Nc1nc2ccc(C)cc2s1,0.0888
8,COc1ccc(/C=C/C(=O)NC(=S)NNC(=O)c2ccco2)cc1,0.921
9,Cc1ccc(-c2nc3cnccn3c2Nc2c(C)cccc2C)o1,-0.399
10,CC(C)C1Cc2c(sc3[nH]c(=S)n(Cc4ccccc4)c(=O)c23)CO1 (stereo not drawn),5.29 (active)
11,CSC1=NSC2=NC(=O)/C(=C/c3coc4ccc(O)cc4c3=O)C(=N)N12,-0.47
12,COc1ccccc1Nc1nc2nonc2nc1N1CCC(C)CC1,-0.00241
13,CCOc1ccc(N2C(=O)CC(SC(=NC)Nc3ccc(F)cc3)C2=O)cc1 (stereo not drawn),3.7 (active)
14,O=C(NC(=S)NCC1CCCO1)c1ccc([N+](=O)[O-])cc1 (stereo not drawn),-0.067
15,CCOc1nc(-c2ccc(C)cc2)ccc1-c1noc(COC)n1,-0.156
16,Cc1ccc(Nc2nc(N)c([N+](=O)[O-])c(NCc3ccco3)n2)cc1C,0.169
17,CC1=CC(C)(C)Nc2ccc(OC(=O)CN3C(=O)C4CCCCC4C3=O)cc21 (stereo not drawn),1.08
18,Cn1sc(NC(=O)c2ccc(Cl)cc2)nc1=O,0.266
19,CC(=O)CN1Cc2ccccc2/C1=N\C(=O)Nc1ccccc1,3.19 (active)
20,CCOC(=O)c1ccc(CNCc2ccccc2)cc1,-0.07
21,CC(C)c1nc(=S)n(-c2ccccc2)[nH]1,4.41 (active)
22,COc1ccc(-c2nnc(SCC(=O)N3CCCc4ccccc43)o2)cc1OC,0.39
23,CCOC(=O)Cc1nnc(Nc2cccc(C)c2)c2ccccc12,-0.988
24,CCCCNC(=S)Nc1cc([N+](=O)[O-])ccc1C,0.706

row,SMILES,z-score
1,CC(C)Cn1cc(C(=O)NC2CCN(Cc3ccccc3)CC2)c2c3ccccc3n(C)c2c1=O,-0.13
2,CN(C)CC/C=C1/c2ccccc2Sc2c(O)cc(Cl)cc21,1.62
3,CCC(C)Nc1nc(CN2CCOCC2)nc2sc3c(c12)CCC3 (stereo not drawn),-0.57
4,Cn1c(SCCOc2ccccc2Cl)nnc1-c1cccs1,-0.314
5,COc1ccc(CCNC(=O)COc2ccc(S(=O)(=O)NCC(C)C)cc2Cl)cc1OC,-0.464
6,CCCN(CCC)c1nc2ccccc2nc1C(C#N)C(=O)OC(C)COC (stereo not drawn),-3.86 (active)
7,N#Cc1c(NC(=S)NC(=O)c2ccccc2)sc2c1CCCC2,0.0146
8,Cc1c(N2C(=O)CS/C2=N\N=C\c2ccc(Cl)cc2)c(=O)n(-c2ccccc2)n1C,-0.118
9,CC(C)(C)C1CCc2c(C(=O)NNC(=O)/C=C/C(=O)O)csc2C1 (stereo not drawn),-0.42
10,N#Cc1cn(-c2ccccc2)nc1-c1cc2ccccc2oc1=O,-0.0371
11,Cc1nc(NC(=O)COc2ccccc2)sc1C(=O)Nc1ccccc1,-0.075
12,CC(C)CNC(=S)NNC(=O)c1ccco1,-0.0344
13,Cc1cccc(C(=O)NNC(=O)c2ccccc2)c1,-0.0133
14,CCC(=O)NC(NC(=S)Nc1c(C)n(C)n(-c2ccccc2)c1=O)C(Cl)(Cl)Cl (stereo not drawn),-0.491
15,Oc1c(Cl)cc(Cl)cc1C=Nc1ccccc1N1CCCC1,0.0524
16,COc1cccc(CNC(=O)C2(C)Oc3ccccc3NC2=O)c1 (stereo not drawn),-0.3
17,C=CCSC1=N/C(=C\c2ccsc2)C(=O)S1,-0.538
18,S=C(NCc1ccccc1)NCc1cccc(CNC(=S)NCc2ccccc2)c1,2.84
19,O=C1CC(c2ccccc2)=Nc2ccccc2N1,-0.0288
20,CN(C)Cc1nc2c(c(=O)[nH]1)C(C)(C)Cc1ccccc1-2,0.00689
21,Cc1nn(C(=O)c2ccccc2)c2c1C(=O)CC(C)(C)C2,2.47
22,Fc1cccc2sc(Nc3nc4c(F)cccc4s3)nc12,2.09
